Bioassay records deposited in PubChem BioAssay by several laboratories.
Platelet DG rel – inhibitors of platelet dense granule secretion, primary screen, cell-based, MLPCN, human platelets | human platelet-rich plasma, SFLLRN dense granule ATP release, luminescence | inhibition, %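 (compounds screened at 7.5 µM in platelet-rich plasma)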 | hit rate 0.22% among 300,000;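 active means mean replicate score, as percent of positive control, at or above 50; inconclusive means mean below 50 but at least one replicate at or above 50; inactive means mean and every replicate below 50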
SKKanGAS inh – S. pyogenes SKKanGAS growth inhibitors in kanamycin, primary screen, streptokinase expression inhibitor project, SKKanGAS strain, BacTiter-Glo luminescence. 6 h. inhibition, % at 7.5 µM. hit rate 1.3% among 300,000. AID 1662, 2009;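 active means mean replicate score, as percent of positive control median, at least 50; inconclusive means mean below 50 but one replicate at or above 50; inactive means mean and every replicate below 50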;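 further: strain carries kanamycin resistance gene driven by streptokinase promoter and grows in 40 µg/ml kanamycin; loss of luminescence reflects streptokinase promoter inhibition or plain growth inhibition; 0% = median of DMSO wells and 100% = positive control at its reference dose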
Calb FLC – C. albicans growth inhibition with fluconazole, primary screen, CaCi-2 strain, Alamar Blue fluorescence; AID 1979, 2009; C. albicans CaCi-2 (fluconazole-resistant clinical isolate) + fluconazole, 48 h; hit rate 0.57% among 300,000; growth inhibition, % (test concentration not listed);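 active means growth inhibition above about 58% in most replicates, limit read from the data, passing the limit was not always enough; inconclusive means exactly half the replicates above a set limit; inactive means most replicates below a set limit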;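 further: all wells also contain fluconazole at 8 µg/ml as a sub-toxic cotreatment; 0% = median of DMSO wells and 100% = median of geldanamycin control wells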
PolyA inhibitor – polyadenylation inhibitors in yeast reporter cells, primary screen, luminescence, S. cerevisiae; S. cerevisiae SKY197-pL101 polyadenylation reporter, beta-gal luminescence; efflux-impaired pdr1/pdr3 knockout yeast; score 100 = 6 SD above DMSO; hit rate 0.02% among 300,000; activity score, % at 12 µM;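 active means lowest replicate activity score at least 50, where 100 means six control SD above control mean; inconclusive means lowest score under 50 but half or more replicates reach 50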;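 further: yeast exposed to compound for 9 h at 30 °C; higher score means more reporter readthrough which indicates perturbed polyadenylation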
CR mimetic SO – reduction of superoxide in aged yeast, primary screen, HTS; S. cerevisiae aged cells, superoxide DHE fluorescence; active compounds read low; superoxide response (% of plate mean), % at 10 µM; hit rate 0.18% among 330,000; AID 2690, 2010;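 active means superoxide response under a set limit, about three screen SD below normal, cut at about 65% in these data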;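 further: yeast aged for seven days with compound at 30 °C before DHE staining; 100% = average MFI of all compound-treated wells on the plate with controls excluded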
* = called active by the depositor; ? = inconclusive; nt = not tested or not shown. The list is not random: actives were taken first. Their share in the collection is about 2%.

SMILES	Platelet DG rel	SKKanGAS inh	Calb FLC	PolyA inhibitor	CR mimetic SO
O=C(Nc1nnc(-c2ccc3c(c2)CCCC3)o1)c1ccccc1Cl	8.8	90.1*	28.8	19.0	133.5
CC(C)CC(=O)NC(=S)N(Cc1ccccc1)Cc1ccccc1	-4.0	53.6*	-0.5	0.4	97.9
CCOC(=O)c1cnn(-c2nc(-c3cccc(F)c3)cs2)c1C(F)(F)F	-3.5	64.2*	4.5	13.6	101.5
COc1ccccc1-c1cn[nH]c1-c1ccc(OCc2ccccc2)cc1O	-3.2	48.0	-0.7	-11.0	115.9
COC(=O)c1sc(NC(=O)c2c(C)noc2C)nc1C	52.7*	-2.6	9.0	2.0	106.5
CCOC(=O)c1cc(C#N)c(N2CCN(c3ccc(OC)cc3)CC2)[nH]c1=O	8.0	8.9	92.5*	-0.5	97.2
O=C(NNC(=S)NC(=O)c1ccc(Br)cc1)c1cccc([N+](=O)[O-])c1	-8.9	102.3*	-12.2	?	110.5
O=C(Nc1cccc(-c2csc(Nc3ccccc3)n2)c1)c1ccccc1	-1.6	40.9	9.7	-0.4	100.7
CCCCCCCCCCCC1=C(O)C(=O)C=C(O)C1=O	-1.6	101.9*	92.3*	-5.3	91.1
CCOC(=O)C1CCN(C(=O)CN2C(=O)COc3ccc(C(C)(C)C)cc32)CC1	9.2	0.8	-0.6	-12.6	98.5
CC(C)C[C@H](NC(=O)c1nc[nH]c1C(=O)NCC(=O)OCc1ccccc1)C(=O)OCc1ccccc1	1.8	27.2	3.0	-5.6	95.0
O=C(Nc1nc2ccc([N+](=O)[O-])cc2s1)c1ccco1	3.2	-2.4	9.8	-6.5	99.9
Cc1ccccc1NS(=O)(=O)c1nnc(NC(=O)c2ccccc2C)s1	0.3	28.9	-12.5	0.8	96.3
O=C(Nc1nc2ccccc2s1)c1cnccn1	8.0	14.9	21.9	-8.8	94.2
Cc1ccccc1N1C(=O)C2ON(c3ccccc3)C(c3ccco3)C2C1=O (stereo unspecified)	-3.9	2.2	-5.0	8.7	107.8
CC(C)(C)OC(=O)n1cc(CCO)c2ccccc21	nt	nt	nt	nt	111.2
O=C(Nc1nnc(-c2ccncc2)o1)c1ccccc1	-38.1	-6.7	3.2	1.7	108.8
O=C(c1cccs1)N1N=C(c2ccccc2)CC1c1ccccc1 (stereo unspecified)	6.6	57.1*	-11.9	-44.8	85.3
COc1ccc(-c2ccc(SC)nn2)cc1	57.3*	45.0	0.7	-3.9	100.9
COc1ccccc1N1CCN(C(=O)c2ccccc2N(C)S(=O)(=O)c2ccc(C)cc2)CC1	-2.2	20.1	5.3	7.2	112.1
c1ccc2c(c1)nc(Nc1ccc(N3CCCCC3)cc1)c1nncn12	-10.2	59.1*	-7.5	1.1	104.1
O=C(O/N=C1/CCSc2ccccc21)c1ccc(F)cc1	-28.7	nt	117.0*	nt	100.6
NS(=O)(=O)c1ccc(NC(=O)COC(=O)CCNC(=O)NC23CC4CC(CC(C4)C2)C3)cc1	0.7	-7.8	0.0	0.8	101.5
Cc1ccc(C(=O)O/N=C(\N)c2ccccc2)c(Cl)c1	68.5*	-3.9	-1.2	-10.3	124.1
CC(=O)NC(=S)NNC(=O)CCc1ccccc1	-1.4	3.2	-15.4	-5.8	83.7
SMILES	Platelet DG rel	SKKanGAS inh	Calb FLC	PolyA inhibitor	CR mimetic SO
CO/N=C(/C(=O)N[C@@H]1C(=O)N2C(C(=O)O)=CCS[C@H]12)c1cnc(N)s1	-5.3	98.9*	nt	-12.0	94.0
O=C(COc1ccccc1)Nc1nnc(-c2ccc3c(c2)CCCC3)o1	-7.3	88.6*	81.5*	18.7	105.2
O=C(COC(=O)c1cc([N+](=O)[O-])ccc1N1CCOCC1)NCc1ccc(Cl)cc1Cl	8.3	3.2	9.3	29.1	103.6
Cc1ccc(S(=O)(=O)Nc2ccccc2C(N)=O)cc1	3.4	-6.9	7.1	-0.1	104.8
Cc1nn(-c2ccccc2)c2sc(-c3n[nH]c(=S)o3)cc12	6.6	79.9*	-3.9	-16.2	190.7
CCNC(=S)N(CCc1c(C)[nH]c2ccccc12)Cc1cc(OC)c(OC)c(OC)c1	-19.7	1.5	15.7	30.8	94.1
CCCCN1CC[C@H]2C=CC[C@@H](C(=O)Nc3ccc(Cl)c(C(F)(F)F)c3)[C@H]2C1=O	5.2	-3.7	109.4*	-0.5	nt
N#C/C(=C(/O)CSc1ccccn1)c1nc2ccccc2s1	-23.0	-0.5	7.1	1.8	82.3
CCN(CC)c1ccc2cc(S(=O)(=O)c3ccc(C)cc3)c(=O)oc2c1	-3.3	-6.6	101.3*	-30.9	103.3
CCn1c(NC(=O)c2cccc(Cn3cc(Cl)cn3)c2)nc2ccccc21	-10.8	84.6*	9.4	-6.6	138.8
CCCCNc1c(N)n(CC(C)C)c(=O)[nH]c1=O	1.8	0.3	-13.2	-7.7	89.8
N#CC1=C(N)Oc2cc(N)ccc2C1c1ccccc1F (stereo unspecified)	-0.2	6.1	-3.5	8.9	114.8
COc1ccc(C)cc1NC(=O)CSc1nnc(-c2ccc(OC)c(OC)c2)n1N	0.0	1.9	-5.6	30.9	111.4
CCCn1c(NC(=O)c2ccco2)nc2ccccc21	-5.6	-10.5	22.0	2.3	95.3
COC1=CC(=O)C(O)=C(CCCCCCC/C=C/CCCCCCCC2=C(O)C(=O)C=C(OC)C2=O)C1=O	7.8	24.0	81.3*	-11.5	91.3
CC1CCC(C(C)C)C(OC(=O)Cn2c(-c3ccc(Cl)cc3)[n+](C)c3ccccc32)C1 (stereo unspecified)	-11.7	6.8	-4.1	?	106.0
O=[N+]([O-])c1ccc(Cl)cc1Sc1cccc2cccnc12	0.9	6.8	-3.9	-5.0	98.5
[O-]/[N+](=C/c1ccc(F)cc1)c1ccc(Cl)cc1	57.2*	-2.5	0.5	-0.9	89.8
CCCc1cc(-c2nc(N)ncc2-c2ccc3c(c2)OCCCO3)c(O)cc1OC	69.6*	16.7	-3.1	7.4	108.1
COc1cnc(-c2ccccc2)nc1Oc1ccc(C(C)(C)C)cc1	-0.5	93.3*	-2.1	10.9	94.2
COc1cccc(C(=O)NC(=S)Nc2ccccc2N2CCCC2)c1	-6.6	-11.0	5.9	-18.6	115.3
CC1(C)COCN1S(=O)(=O)c1ccc(C(=O)Nc2nnc(-c3ccc(Cl)s3)o2)cc1	-0.1	101.0*	78.6*	-5.6	123.4
O=C(O)c1ccc(NC(=S)NC(=O)c2ccc(-c3ccccc3)cc2)cc1	-2.3	17.0	84.4*	13.5	105.0
O=C(NC(NC(=S)Nc1ccc(Cl)c(Cl)c1)C(Cl)(Cl)Cl)c1ccco1 (stereo unspecified)	3.1	74.0*	-3.6	1.8	88.3
COc1ccc(-c2ncn(CCC#N)c2[N+](=O)[O-])cc1	-8.4	96.7*	-5.1	2.6	93.4
CN(CC1CCCN(CCc2ccc(Cl)cc2)C1)C(=O)c1ccco1 (stereo unspecified)	-4.2	-0.7	-11.4	8.1	90.0
